# MCF10A rereplic – induces DNA re-replication in MCF 10a normal breast cells. MCF 10A DNA re-replication, Hoechst nuclear intensity, 48 h. hit rate 2.9% among 350,000. Potency, µM (series often up to 46.1 µM), for inactives: at the highest dose activity, positive = re-replication, actives largely listed as activators; further: potency means the concentration at half of the fitted maximal effect; % of control where 0% means no effect; nearly all actives have a fitted effect of over 50% in size
# DT40 TDP1 no CPT – qHTS for Inhibitors of human tyrosyl-DNA phosphodiesterase 1 (TDP1): qHTS in cells in absence of CPT; DT40 Tdp1-/- hTDP1 cells, no CPT, ATP luminescence, 48 h; Potency, µM (series often up to 46.2 µM), without a hit: at the highest dose activity change, negative = growth inhibition, most hits filed as inhibitors; hit rate 15% among 420,000; further: potency means the concentration at half of the fitted maximal effect; on the % scale 0 is the no-effect control and ±100 the full control effect; nearly all actives have a fitted effect of over 55% in size
#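 DT40 Tdp1-/-;hTDP1 cells, no CPT (DMSO vehicle only), 400 cells/well; compounds pin-transferred; ≥48 hr, 37 °C; CellTiter-Glo 30 min RT dark, luminescence read.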
# BCR signal inh – blocks chronic active B-cell receptor signaling; ABC-DLBCL IkBa-CBG/CBR reporter, luminescence ratio, 4 h; Potency, µM (doses to about 46.1 µM), for inactives: at the highest dose activity change, negative = inhibition, most hits filed as inhibitors; hit rate 0.05% among 340,000; AID 493014; active means well fitted inhibition curve with a large enough effect in the signal ratio, with a control signal flat, not every such curve was filed as active; inconclusive means small, poorly fitted or top-dose-only effect, or effect the other way, or a change in a side signal; the % refers to the signal ratio;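 further: potency means the concentration at half of the fitted maximal effect; plate controls were basal doxycycline-induced cells for no effect and cells given 10 µM MG132 for full effect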
#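 Concentration-response series (up to 46 uM) were applied to TMD8 dual-reporter cells for 4 h at 37C with doxycycline. Green/red ratio, after filter-overlap correction, defined %Activity; red signal alone was normalised to basal cells and zero luminescence.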
# IL1B secr inh – inhibitors of inflammasome signaling (IL-1 beta secretion); hit rate 4.7% among 360,000; THP-1 LPS/ATP IL-1B secretion, AlphaLISA, 16 h; stronger effect = lower value; activity change, % at 57.5 µM; AID 743279; in the data active means activity change below about -50%; inconclusive means mostly about -30% to -49%; further: on the % scale 0 is the no-effect control and ±100 the full control effect
#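 THP-1 cells pretreated 1 hr with compounds (up to 57.5 uM final), then stimulated with LPS (250 ng/mL final) plus ATP (1.25 mM final); secreted IL-1B measured by AlphaLISA after 16 hr, decreased signal indicating inhibition.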
# SW480 rereplic – inducers of DNA re-replication in SW480 colon cancer cells; SW480 DNA re-replication, Hoechst DNA content imaging, 48 h; Potency, µM (doses to about 46.1 µM), for inactives: at the highest dose re-replication activation, most hits filed as activators; hit rate 1.8% among 340,000; AID 624297; further: potency means the concentration at half of the fitted maximal effect; % of control where 0% means no effect; nearly all actives have a fitted effect of over 55% in size
#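 First, 250 cells per well were seeded. Next, compound or vehicle (23 nL) was pinned in, plates sat 48 hr at 37 C. Finally Hoechst was added for 40 min before fluorescence scanning.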
# TDP1 cell CPT – growth inhibition of DT40 Tdp1-/-;hTDP1 cells with camptothecin (screen for TDP1 inhibitors); chicken DT40 Tdp1-/-;hTDP1 cells + 20 nM CPT, ATP luminescence, 48 h; Potency, µM (top dose mostly 46.2 µM), inactives show at the top dose activity change, negative = growth inhibition, actives largely listed as inhibitors; hit rate 12% among 420,000; AID 686979; further: potency means the concentration at half of the fitted maximal effect; on the % scale 0 is the no-effect control and ±100 the full control effect; nearly all actives have a fitted effect of over 55% in size
#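 Cell growth measured by CellTiter-Glo luminescence after a minimum 48 h, 37 C compound exposure with 20 nM CPT in Tdp1-knockout DT40 cells stably expressing hTDP1, seeded 400/well; qHTS titration format.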
# * hit, by the source's call; i = inactive; u = inconclusive; x = no result shown; [ ] = remark or other dose. Only some compounds are listed: those with a hit (about 19% of all), similar ones and a draw of the others. Unless noted, the call rests on the fitted dose curve; in most records, active means well fitted curve in the direction sought with a large enough effect; inconclusive means small, poorly fitted or top-dose-only effect, or another doubt; inactive means no such curve, though single readings can be large; an effect the other way counts as inactive or inconclusive.
SMILES,MCF10A rereplic,DT40 TDP1 no CPT,BCR signal inh,IL1B secr inh,SW480 rereplic,TDP1 cell CPT
COCCNC(=O)C1(C)CCCN(C(=O)c2cc(C)oc2C)C1 (configuration not stated),x,7%,x,3,x,3%
Cc1c2cnn(-c3ccccc3)c(=O)c2c(C)n1CC(=O)N1CCN(c2ccc(F)cc2)CC1,x,15µM*,x,x,x,21µM*
CCN(CCCNC(=O)COc1cc(=O)n(CC)c2ccccc12)c1ccccc1,15%,u,-2%,-13,-2%,23µM*
COc1ccc(-c2cc(NCc3ccccn3)n3ncnc3n2)cc1,0%,u,-6%,0,-2%,u
Oc1cc(Nc2ccc(N3CCCCC3)cc2)cc2cccnc12,x,x,-8%,x,x,x
O=C(NNC(=O)c1cc(-c2ccncc2)nc2ccccc12)Nc1ccc(F)cc1,6%,u,-1%,i,-29%,u
Cn1c(=O)c2sccc2n2c(CCC(=O)NCc3ccc(F)cc3)nnc12,x,0%,x,x,x,4%
CCC(Sc1nc2nccnc2c(=O)n1Cc1ccc(OC)cc1)C(=O)NC1CCCCC1 (configuration not stated),x,-18%,x,x,x,-29%
CC(=O)c1c(O)c(C)c(O)c2c1OC1=Cc3c(c(C)nn3C)C(=O)C12C (configuration not stated),x,29µM*,x,10,x,16µM*
CC(=O)OC[C@@H]1CN(Cc2ccccc2)C[C@H](n2cnc3c(N4CCN(c5ccccc5)CC4)ncnc32)O1,x,18µM*,x,10,x,16µM*
COc1ccc2[nH]cc(CCNc3nc(-c4cccnc4)nc4ccccc34)c2c1,x,u,x,x,x,23µM*
COc1ccc2c(c1)cc1c(=O)n(CC(=O)NC3CCCCC3)nc(C)n12,x,3%,x,x,x,8%
COc1cc(/C=C2\SC(=Nc3ccccc3)NC2=O)cc(Cl)c1O,21µM*,u,u,31,u,u
CN(C)CCn1c2c(c(SCC(=O)Nc3cccc4ccccc34)nc1=O)CCC2,1%,-27%,u,u,9%,7%
Cc1ccc(CSC2=NCCN2S(=O)(=O)c2ccc(C)cc2)cc1,x,u,x,10,x,23µM*
CCOn1c(=O)c(-c2ccc(Br)cc2)[n+]([O-])c2ccccc21,2%,0%,3%,0,-15%,5%
COc1ccc(Cl)cc1C(=O)Nc1cccc(-c2ccc3nncn3n2)c1,0%,-19%,u,-64*,-2%,u
CC(C)c1ccc(N(CC(=O)NC2CCCCC2)C(=O)CCC(=O)Nc2ccccn2)cc1,-3%,u,2%,12,-3%,u
Cc1ccc(NC(=O)Cn2c(=O)n(-c3ccc(C)cc3)c(=O)c3c2cnn3C)cc1,x,-1%,x,x,x,-12%
COC(=O)c1cccc(CN2C(=O)C(C)Sc3cc(Cl)ccc32)c1 (configuration not stated),x,u,x,16,x,u
CCN(CC)CCN(Cc1cc2cc(C)ccc2[nH]c1=O)C(=O)Nc1ccccc1OC,-8%,u,-5%,-22,-1%,u
COc1cccc(CC(=O)Nc2c(C(=O)N3CCN(c4ccccc4F)CC3)oc3ccccc23)c1,x,4.6µM*,x,x,x,5.8µM*
Cn1c(Cc2ccccc2)nnc1SCC(=O)NCCc1ccccc1,0.58µM*,-16%,-1%,-21,-6%,u
Oc1c(Br)cc(/C=N/Nc2nncc3ccccc23)cc1Br,21µM*,23µM*,6%,-5,1%,u
Nc1nc2c(nnn2Cc2ccc(Cl)c(Cl)c2)c(=O)[nH]1,6%,-23%,x,5,-8%,2%
SMILES,MCF10A rereplic,DT40 TDP1 no CPT,BCR signal inh,IL1B secr inh,SW480 rereplic,TDP1 cell CPT
O=C(Nc1ccc(Cl)cc1)c1cccs1,9%,-20%,x,-5,-17%,-23%
COc1ccc(C(=O)c2sc3nc(-c4ccc(OC)cc4)ccc3c2N)cc1,u,-11%,4%,20,u,17%
Cc1ccc2oc(=O)n(CCNC(=O)Nc3ccccc3C)c2c1,x,-12%,x,x,x,-13%
COc1cccc2[nH]c(C(=O)NCc3ccccc3)cc12,-15%,-22%,5%,-22,-7%,-6%
Cc1nc2c(=O)n(C)c(=O)n(C)c2nc1Cl,1.8µM*,1.2µM*,u,-99*,u,0.58µM*
Cc1ccc(-n2[nH]c(C)c(C=Nc3ccc(S(=O)(=O)Nc4nccs4)cc3)c2=O)cc1C,0%,18µM*,5%,23,-8%,8.2µM*
CC1CC(C)CN(c2nc(N(C)c3ccccc3)nc(N)c2[N+](=O)[O-])C1 (configuration not stated),u,13µM*,u,50,-6%,u
NC(=O)CC(NC(=O)c1ccc(Br)cc1)c1ccc(N2CCCCCC2)c([N+](=O)[O-])c1 (configuration not stated),u,16µM*,-22%,-1,6%,16µM*
Cc1cccc(N2CCN(C(=O)C(Cc3ccccc3)NC(N)=O)CC2)c1C (configuration not stated),15%,-19%,-15%,15,-6%,-29%
COc1ccc(C)cc1NC(=O)N(C(C)C)C1CCN(C(C)=O)CC1,x,1%,x,x,x,18%
CCOC(=O)C1=C(O)/C(=C/c2cn(CC(=O)N3CCCC3)c3ccccc23)SC1=Nc1ccccc1,8.2µM*,18µM*,u,u,u,18µM*
COc1cccc2sc3ccc(NCCC4CCCN4C)cc3c(=O)c12 (configuration not stated),-27%,u,u,-70*,-2%,u
COc1ccccc1NS(=O)(=O)c1cc(NC(=O)C2CCCO2)ccc1C (configuration not stated),13%,-12%,2%,20,2%,-8%
COc1ccccc1NC(=O)Nc1ccccc1N1CCOCC1,7%,-3%,0%,7,-12%,-10%
Cc1ccc(OCCCCN2CCCCC2)c(C)c1,7%,2%,1%,-11,u,7%
CCOC(=O)CSc1cc(-c2ccccc2)nc2ncnn12,2.3µM*,u,u,x,-31%,-9%
Cc1ccc(C2c3c(oc4ccccc4c3=O)C(=O)N2CCCN2CCOCC2)o1 (configuration not stated),0%,-5%,-8%,-9,1%,-22%
C#CC(CO)N(CCN(Cc1ccccc1)C(C#C)CO)Cc1ccccc1 (configuration not stated),23%,u,10%,-62*,16%,u

# Screening data: PubChem BioAssay, National Center for Advancing Translational Sciences (NCATS)
